HT1080-NT tox = kills 2HG-producing HT-1080-NT fibrosarcoma cells; HT-1080-NT fibrosarcoma viability, CellTiter-Glo ATP luminescence, 48 h; Potency, µM (series often up to 46.1 µM), inactives show at the top dose activity, negative = less viability, usual class: cytotoxic; 360,000 tested, 1.6% active; AID 686970;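 note: NT is the 2HG producing partner of a matched IDH1 knockdown line; potency is the fitted concentration of half-maximal effect; 0% = DMSO-treated cells and -100% = media-only wells without cells; nearly all actives have a fitted effect of over 55% in size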
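Viability by CellTiter-Glo luminescence after 48 h compound exposure at 37C of HT-1080-NT cells (750/well, RPMI, 5% FBS). % activity scaled between DMSO wells and medium-only wells, then curve-fitted and categorized by curve class.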
IL1B secr inh = inhibitors of inflammasome signaling (IL-1 beta secretion); THP-1 LPS/ATP IL-1B secretion, AlphaLISA, 16 h; stronger effect = lower value; activity change, % at 57.5 µM; 360,000 tested, 4.7% active; in the data active = activity change below about -50%; inconclusive = mostly about -30% to -49%
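THP-1 cells pretreated 1 hr with compounds (up to 57.5 uM final), then stimulated with LPS (250 ng/mL final) plus ATP (1.25 mM final); secreted IL-1B measured by AlphaLISA after 16 hr, decreased signal indicating inhibition.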
DT40 TDP1 CPT = DT40-hTDP1 cell growth loss with CPT. chicken DT40 Tdp1-/-;hTDP1 cells + 20 nM CPT, ATP luminescence, 48 h. Potency, µM (highest dose often 46.2 µM), for the others: at the highest dose activity change, negative = growth inhibition, usual class: inhibitors. 420,000 tested, 12% active; note: potency is the fitted concentration of half-maximal effect; nearly all actives have a fitted effect of over 55% in size
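Cell growth measured by CellTiter-Glo luminescence after a minimum 48 h, 37 C compound exposure with 20 nM CPT in Tdp1-knockout DT40 cells stably expressing hTDP1, seeded 400/well; qHTS titration format.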
ALOX12 inh = inhibitors of human 12S-lipoxygenase ALOX12; P18054; purified 12hLO, xylenol orange hydroperoxide absorbance; Potency, µM (doses to about 108 µM), for the others: at the highest dose activity change, negative = inhibition, actives largely listed as inhibitors; 580,000 tested, 1.1% active; AID 1671190; note: potency is the fitted concentration of half-maximal effect
Target sequence (P18054 whole entry, looked up): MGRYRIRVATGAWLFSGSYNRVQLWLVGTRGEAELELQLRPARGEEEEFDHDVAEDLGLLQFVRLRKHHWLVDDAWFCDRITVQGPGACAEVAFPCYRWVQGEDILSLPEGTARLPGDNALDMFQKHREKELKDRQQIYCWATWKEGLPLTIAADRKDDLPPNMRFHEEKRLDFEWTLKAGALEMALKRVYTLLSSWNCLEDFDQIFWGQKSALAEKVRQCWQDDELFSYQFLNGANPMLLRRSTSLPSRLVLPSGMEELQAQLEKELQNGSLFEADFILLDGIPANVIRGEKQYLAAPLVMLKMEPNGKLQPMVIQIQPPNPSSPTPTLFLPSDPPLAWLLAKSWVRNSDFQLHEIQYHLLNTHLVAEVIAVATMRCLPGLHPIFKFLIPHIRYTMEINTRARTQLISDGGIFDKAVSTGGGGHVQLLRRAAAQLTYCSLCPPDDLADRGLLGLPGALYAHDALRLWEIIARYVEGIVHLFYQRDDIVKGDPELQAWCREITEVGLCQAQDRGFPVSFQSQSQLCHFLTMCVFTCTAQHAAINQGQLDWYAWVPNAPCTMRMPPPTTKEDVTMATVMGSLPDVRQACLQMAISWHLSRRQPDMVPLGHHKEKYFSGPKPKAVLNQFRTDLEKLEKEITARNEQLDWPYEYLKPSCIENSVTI
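Purified human 12hLO at 150 nM in 25 mM Hepes, 0.01% Triton X-100, pH 7.0, preincubated 15 min at room temperature with compound. Reaction started with 40 uM arachidonic acid, 30 min at room temperature. Hydroperoxide measured by Fe-xylenol orange, 573/405 nm absorbance ratio.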
HT1080 IDH1KD tx = toxicity to HT-1080 IDH1 knockdown cells (counter line) | HT-1080 IDH1 knockdown viability, ATP luminescence, 48 h | Potency, µM (series often up to 46.1 µM), for the others: at the highest dose activity, negative = toxicity, most hits filed as cytotoxic | 360,000 tested, 2% active | AID 686971;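 note: potency is the fitted concentration of half-maximal effect; 0% = DMSO wells and -100% = cell-free medium wells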
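Cytotoxicity counter-line: IDH1KD HT-1080, 48 h, CellTiter-Glo. Curves classed by r2, magnitude and activity.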
DT40 TDP1 no CPT = qHTS for Inhibitors of human tyrosyl-DNA phosphodiesterase 1 (TDP1): qHTS in cells in absence of CPT | DT40 Tdp1-/- hTDP1 cells, no CPT, ATP luminescence, 48 h | Potency, µM (top dose mostly 46.2 µM), without a hit: at the highest dose activity change, negative = growth inhibition, most hits filed as inhibitors | 420,000 tested, 15% active; note: potency is the fitted concentration of half-maximal effect; nearly all actives have a fitted effect of over 55% in size
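Readout: luminescence from CellTiter-Glo after 30 min in the dark at RT. Cells: DT40 Tdp1-/- with stable hTDP1, 400/well. Exposure: compounds alone, ≥48 hr, 37 °C.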
* hit, by the source's call; i = inactive; ? = inconclusive; · = no result shown; [ ] = remark or other dose. Only a selection was taken, and hits are over-represented in it overall. Unless noted, calls come from the whole dose curve; as a rule, active = well fitted curve in the direction sought with a large enough effect; inconclusive = small, poorly fitted or top-dose-only effect, or another doubt; inactive = no such curve, though single readings can be large; an effect the other way counts as inactive or inconclusive. Unless noted, % is set by controls: 0 for no effect and ±100 for the full control effect.

SMILES	HT1080-NT tox	IL1B secr inh	DT40 TDP1 CPT	ALOX12 inh	HT1080 IDH1KD tx	DT40 TDP1 no CPT
N=c1c2c(-c3ccccc3)c(-c3ccccc3)n(Cc3ccccc3)c2ncn1CCCn1ccnc1	23µM*	-27	16µM*	482%	23µM*	?
CCN(CC1CCCO1)C(=O)c1cc(COc2ccccc2SC)on1 (stereo not drawn)	-6%	i	16µM*	306%	-3%	21µM*
O=C(Nc1ccc(-c2nc3cccnc3s2)cc1)c1cccnc1Cl	6%	20	0%	-16%	4%	-29%
COc1ccccc1NC(C)=O	7%	31	-1%	11%	9%	-2%
CCOc1ccc(CCNC(=O)C2CCN(C(=O)N3CC(CC)Oc4ccc(C)cc43)CC2)cc1 (stereo not drawn)	·	·	?	-15%	·	?
Cc1ccc(-n2cc(CN3CCC(CO)(Cc4cccc(C(F)(F)F)c4)CC3)cn2)cc1	23µM*	-112*	9.2µM*	?	18µM*	21µM*
CCCCNC(=O)C1(C)CCCCN1Cc1ccc(-c2ccccc2)cc1 (stereo not drawn)	?	16	13µM*	?	?	8.2µM*
CCc1ccc(/C=C2/SC(N3CCOCC3)=NC2=O)cc1	11%	-50*	4%	?	7%	?
CCOC(=O)c1cc2sccc2n1CC(=O)N1CCc2ccccc21	-22%	-4	4.6µM*	-25%	?	12µM*
O=C(CS(=O)(=O)c1ccccc1)N1CCN(c2ccccc2)CC1	12%	-2	-3%	-35%	3%	-11%
CCCOc1ccc(/C(O)=C2\C(=O)C(=O)N(c3cc(C)on3)C2c2ccc(O)c(OCC)c2)cc1 (stereo not drawn)	·	·	·	0%	·	·
COc1ccc(C(c2nnnn2CCc2ccccc2)N2CCN(C)CC2)cc1OC (stereo not drawn)	9%	-7	-12%	-1%	-2%	-3%
CN(C)C[C@@H]1CN(C2CCOCC2)C[C@H]1NC(=O)Cc1ccc(F)cc1	·	·	·	45%	·	·
CCOC(=O)c1c(NC(=O)c2ccco2)sc2c1CCCC2	18%	17	?	0%	12%	?
NC(=O)c1ccc(NC(=O)CSC2=Nc3ccccc3C3CC=NN23)cc1 (stereo not drawn)	-26%	12	9.2µM*	·	?	21µM*
COc1cc(/C=C2\SC(=S)N(CCC(=O)Nc3ccc(O)cc3)C2=O)cc(OC)c1OC	?	37	?	-22%	?	16µM*
Cc1cc(=O)oc2cc(OCc3ccc(C(=O)OC(C)C(=O)NC(N)=O)cc3)ccc12 (stereo not drawn)	·	·	·	13%	·	·
CCN1C(=O)N(C2Cc3ccccc3C2)C(=O)C12CCN(Cc1cnn(-c3ccccc3)c1)CC2	·	·	·	52%	·	·
COc1ccc(C2/C=C\CN(C(=O)Nc3ccccc3)CC(=O)N2Cc2ccc(F)cc2)cc1 (stereo not drawn)	-1%	2	?	0%	-2%	?
Cc1ccc(CNC(=O)Cn2ccn(-c3ccc(C)c(C)c3)c(=O)c2=O)cc1	·	·	?	-11%	·	?
CN1C[C@@H](NC(=O)c2ccccc2)C[C@H]1c1nc(-c2cnccn2)no1	·	·	·	6%[176 µM]	·	·
OC1(c2cccs2)CN(c2ccccc2)C2=[N+]1CCCC2 (stereo not drawn)	-8%	-87*	-1%	5%	3%	-4%
COc1cccc(C2CC(=O)Nc3cc(OC)c(OC)cc32)c1 (stereo not drawn)	-2%	21	-26%	9%	9%	-25%
O=C(Cc1c(F)cccc1Cl)N1CC=C(c2c[nH]c3ncccc23)CC1	·	·	·	-21%	·	·
O=C(CCC(=O)N1CC2CCCN2c2ccccc21)NCc1cccc(Cl)c1 (stereo not drawn)	·	·	15µM*	?	·	7.3µM*
SMILES	HT1080-NT tox	IL1B secr inh	DT40 TDP1 CPT	ALOX12 inh	HT1080 IDH1KD tx	DT40 TDP1 no CPT
Cc1ccc(OCC(=O)OCC(=O)Nc2ccc3c(c2)OCO3)cc1C	7%	9	-9%	7%	2%	-4%
O=C(c1nc2ccccn2c1CN1CCC(Cc2ccccc2)CC1)N1CCCC1	-4%	-6	?	-10%	3%	23µM*
CCOC(=O)C1=CCC(c2cccc(Cl)c2)N(S(=O)(=O)c2ccc(C)cc2)C1 (stereo not drawn)	-18%	34	15µM*	-2%	?	12µM*
COC(=O)c1ccccc1NC(=O)C1CCCN(S(=O)(=O)c2ccc(F)cc2)C1 (stereo not drawn)	15%	-1	15µM*	0%	11%	10µM*
O=C1NC(=S)N(C(=O)c2ccc(F)cc2)/C1=C/c1cccnc1	?	-12	0%	0%	-13%	?
COc1ccc(-c2noc(CNS(=O)(=O)c3ccc(NC(C)=O)cc3)n2)cc1	-1%	1	?	4%	-2%	-21%
CC(O)(c1cccc(F)c1)c1nc(-c2cnc3ccccc3c2)cs1 (stereo not drawn)	15µM*	57	15µM*	-20%	?	13µM*
COc1ccc(-c2csc3ncnc(N4CCN(c5ccccc5O)CC4)c23)cc1	1%	-18	?	·	-5%	16µM*
CCOC(=O)CN1C(=O)CSc2ccc(S(=O)(=O)N3CCCC3)cc21	24%	-52*	-13%	-8%	17%	?
Cc1ccc(/C(O)=C2\C(=O)C(=O)N(C)C2c2ccc(Br)cc2)cc1 (stereo not drawn)	4%	34	7%	?	7%	-5%
CC(OC(=O)CC12CC3CC(CC(C3)C1)C2)C(N)=O (stereo not drawn)	·	·	·	-72%	·	·
Cc1ccc(C(=O)N/C(=C/c2ccc(-c3cccc([N+](=O)[O-])c3)o2)C(=O)NC(C)(C)C)cc1	2%	-5	?	-1%	-4%	13µM*
COc1ccc(-c2cc(=O)oc3cc(OCC(=O)N4CCC(O)CC4)ccc23)cc1	·	·	·	3%	·	·
CC(C)(C)c1ccc(CC(=O)N2CCC2(C)C(=O)NCc2cccs2)cc1 (stereo not drawn)	-18%	0	12µM*	0%	-2%	10µM*
O=C1N(Cc2cccc(Cl)c2)C[C@@H]2C[C@@H](c3cccc4ncccc34)N3CCC[C@@]123	-27%	-74*	23µM*	?	-8%	23µM*
CCc1c(C)sc2nc(C(C)C)nc(SCC(=O)N3CCc4ccccc4C3)c12	1%	-67*	?	-4%	9%	21µM*
O=C1C2C3C=CC(C4CC34)C2C(=O)N1/N=C/c1ccc(-c2ccc(F)cc2[N+](=O)[O-])o1 (stereo not drawn)	-17%	?	?	-10%	-10%	23µM*
O=C(N[C@@H](C(=O)NCc1ccncc1)c1ccccc1)C(c1ccccc1)c1ccccc1	·	·	·	10%	·	·
Cc1ncc(CO)c(/C=N/NC(=O)c2cc(Br)ccc2O)c1O	?	95	16µM*	-29%	?	16µM*
CCN(CC)C(=O)c1cccnc1	·	·	6%	?	·	-19%
Cn1cnc2c(NCc3ccccc3)nc(Cl)nc21	·	·	1%	·	·	-16%
CCOC(=O)C1C2C=CC(C3CC23)C1C(=O)OCC(=O)c1ccccc1 (stereo not drawn)	·	·	·	2%	·	·

Screening results: PubChem BioAssay, National Center for Advancing Translational Sciences (NCATS)
